CYP2C9 inh = inhibitors of human CYP2C9; P11712; CYP2C9 Supersomes, luciferin-H conversion, luminescence; inhibition, % at 5 µM; hit rate 20% among 96,000; AID 777;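 active means blocking of liver enzyme CYP2C9 beyond about 50% at 5 µM, limit read from the data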
CYP2C9 activ = activators of human CYP2C9; activation factor at 5 µM; recombinant CYP2C9, luciferin-H conversion, luminescence; active compounds read high; factor 1 = untreated enzyme, 0 = blocked; P11712; AID 1024; hit rate 1.4% among 96,000;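 active means activation factor of 2 or more for CYP2C9 at a 5 µM dose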;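 further: 0 = sulfaphenazole-blocked wells and 1 = vehicle-only wells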
CYP2C19 activ = activators of human cytochrome P450 2C19; P33261; recombinant CYP2C19, luciferin-H EGE luminescence; active compounds read high; 0 = fully inhibited enzyme, 1 = untreated enzyme; activation factor at 5 µM; 96,000 tested, under 10 active; AID 1025;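 active means activation factor of at least 2 at 5 µM in the primary screen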;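 further: 0 = wells with 2.5 mM tranylcypromine and 1 = vehicle-only wells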
Target sequence (P33261 whole entry, looked up): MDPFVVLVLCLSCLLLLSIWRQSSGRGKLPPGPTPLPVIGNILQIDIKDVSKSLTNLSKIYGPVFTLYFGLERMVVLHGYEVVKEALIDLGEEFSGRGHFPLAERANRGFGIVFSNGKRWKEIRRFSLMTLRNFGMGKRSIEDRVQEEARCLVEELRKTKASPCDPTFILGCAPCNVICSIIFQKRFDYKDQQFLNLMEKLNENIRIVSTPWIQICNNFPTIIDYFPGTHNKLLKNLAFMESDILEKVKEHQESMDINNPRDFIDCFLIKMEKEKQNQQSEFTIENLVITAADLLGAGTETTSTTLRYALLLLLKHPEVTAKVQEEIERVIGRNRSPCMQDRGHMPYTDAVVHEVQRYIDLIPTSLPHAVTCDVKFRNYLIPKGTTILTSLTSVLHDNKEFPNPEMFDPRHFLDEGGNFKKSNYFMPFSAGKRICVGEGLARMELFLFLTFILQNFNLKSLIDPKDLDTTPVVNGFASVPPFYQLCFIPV
CYP2C19 inh = human CYP2C19 inhibition; inhibition, % at 5 µM; AID 778; CYP2C19 Supersomes, luciferin-H EGE luminescence, 30 min; hit rate 21% among 96,000;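 active means CYP2C19 inhibition above a set limit at 5 µM in the primary screen, cut at about 50% in these data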;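 further: plate controls were negative control wells for no effect and 2.5 mM tranylcypromine positive control for full effect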
Measles CPE = protection of cells from measles virus; AID 841; Measles virus-infected cells, CPE protection, absorbance; hit rate 1.5% among 140,000; protection (pct of control), % at 4 µM; in the data active means protection mostly above about 24%, no sharp cut-off; inactive means mostly below about 26%
Starred values were filed as active, the others as inactive; · = no result given. Shown are actives, neighbours in structure and some others; about 22% of the full set was active somewhere.

SMILES	CYP2C9 inh	CYP2C9 activ	CYP2C19 activ	CYP2C19 inh	Measles CPE
CCOc1ccc(-c2nc(CSc3nnc(C)s3)cs2)cc1OC	10	0.9	0.8	22	4
CCCc1[nH]nc2c1C(c1cccc(OC)c1)C(C#N)=C(N)O2 (centres undefined)	76*	0.2	0.3	73*	7
O=C1CC(c2ccc3c(c2)OCO3)CN1 (centres undefined)	-8	1.1	1	-2	7
CCOC(=O)C1CCCN(c2c(Nc3cccc(C)c3)c(=O)c2=O)C1 (centres undefined)	52*	0.5	0.6	38	4
CCOC(=O)c1c(C)[nH]c(C(=O)COC(=O)C(C)Oc2ccc(Cl)cc2Cl)c1C (centres undefined)	·	·	·	·	4
CCOC(=O)CSc1nc(C)c(C(=O)OCC)s1	65*	0.3	0.6	38	10
CCC(C)NC(=O)CN(c1ccc2c(c1)OCO2)S(=O)(=O)c1c(C)n[nH]c1C (centres undefined)	52*	0.5	0.2	76*	10
Cn1c(=O)c2c(SCc3c(F)cccc3Cl)nc(CC(C)(C)C)nc2n(C)c1=O	32	0.7	1	3	4
CCCOc1cc(CN2CCCCC2)cc(C(C)=O)c1	-18	1.2	1.2	-17	4
CCOC(=O)N1CCC(N2CC34C=CC(O3)C(C(=O)Nc3ccc(C(C)C)cc3)C4C2=O)CC1 (centres undefined)	76*	0.2	0.8	16	15
Cn1c(=N)c(S(=O)(=O)c2ccccc2)cc2c(=O)n3ccccc3nc21	-19	1.2	0.9	12	20
O=C(NC(=S)N1CCN(c2nc(-c3ccccc3)cs2)CC1)c1cccnc1	·	·	·	·	5
CCONC(=O)Nc1ccccc1	·	·	·	·	7
CCOC(=O)C(C)n1cnc2c(nnn2Cc2ccc(C)cc2)c1=O (centres undefined)	-191	2.9*	0.5	53*	10
CCOC(=O)c1cn(Cc2c(C)c(C)c(C)c(C)c2C)nn1	·	·	·	·	16
Cc1ccc(NS(=O)(=O)c2ccc(NS(=O)(=O)c3cccs3)cc2)cc1	87*	0.1	0.5	50	24
CC1(C)C2CCC1(C)C(OCC[N+](C)(C)CC(=O)OC1CCCCC1)C2 (centres undefined)	·	·	·	·	2
Cc1ccc(-c2nc(C#N)c(NCc3ccco3)o2)cc1	58*	0.4	0.6	40	9
COc1ccc(NC(=S)NCCCN2CCN(C3CCCCC3)CC2)cc1	·	·	·	·	8
Cc1ccc2c(c1)N(CC(=O)NC1CCC(C)CC1)C(=O)CO2 (centres undefined)	-6	1.1	0.4	62*	3
Cc1cc(OCCOc2cccc3cccnc23)cc(C)c1Cl	-118	2.2*	0.8	15	37
CC(C)(C)N=C1NN=C(c2cc3ccccc3o2)CS1	·	·	·	·	32
O=C(NCC1CCCO1)c1nnc(Cc2ccc(F)cc2)o1 (centres undefined)	·	·	·	·	6
COC(=O)c1ccc(-c2nc(-c3cccs3)no2)cc1	40	0.6	0.1	91*	2
Cc1ccc2c(c1)N(CC(=O)OC(CC(C)C)C(=O)NC1CCCC1)C(=O)CO2 (centres undefined)	63*	0.4	0.3	69*	9
SMILES	CYP2C9 inh	CYP2C9 activ	CYP2C19 activ	CYP2C19 inh	Measles CPE
O=C(NC1CC2CCC(C1)N2Cc1ccco1)c1ccccc1 (centres undefined)	·	·	·	·	6
Cc1cc(Cl)cc(Cl)c1CNc1c([N+](=O)[O-])c(=O)oc2ccccc12	·	·	·	·	5
CCOc1ccc(N=Nc2c(=O)[nH]n3c(=O)cc(C)[nH]c23)cc1	31	0.7	0.4	63*	18
CS(=O)(=O)N1CCN(C(=O)c2cc(-c3ccccc3)nc3ccccc23)CC1	30	0.7	0.6	45	5
CCOC(=O)c1ccccc1NC(=O)CN1C(=O)c2ccccc2S1(=O)=O	21	0.8	1	-2	3
CCOC(=O)C1CCN(c2ncnc3c2oc2ccc(Cl)cc23)CC1	53*	0.5	0.2	80*	4
CC(C)NS(=O)(=O)c1ccc(OCC(=O)NCCC2=CCCCC2)cc1	21	0.8	0.4	56*	9
Cc1cc(C(=O)N2CCN(CCc3ccccc3)CC2)no1	6	0.9	0.6	42	14
Cc1ccc(SCCNC(=S)Nc2ccc(C)cc2C)cc1	·	·	·	·	4
Cc1nc(NCC2CCCO2)c2nnn(Cc3ccccc3)c2n1 (centres undefined)	-15	1.2	0.9	11	14
COC(=O)c1ccccc1NC(=O)C1CCN(C(=O)c2cc(OC)c(OC)c(OC)c2)CC1	91*	0.1	0.8	18	13
Cc1ccc(S(=O)(=O)N(C)CCCC(=O)NCc2ccc3c(c2)OCO3)cc1	76*	0.2	0.2	82*	6
CCCCN1C(=O)C2ON(c3ccccc3C)C(c3ccco3)C2C1=O (centres undefined)	96*	0	0.2	77*	4
Cc1ccc(N2CN=C(c3ccccc3)NC2=S)cc1	76*	0.2	0	99*	4
CCOc1ccc(N=Nc2c(N)[nH][nH]c2=O)cc1	·	·	·	·	5
COC(=O)C1=C(C)N(c2cccc(Cl)c2)C(=O)C1	23	0.8	0.4	64*	0
O=C(Nc1ccc(NC(=O)c2sc3ccccc3c2Cl)cc1Cl)c1ccco1	-9	1.1	0.8	22	16
C/C(=C/C(=O)N1CCc2ccccc21)C(=O)O	·	·	·	·	31
Cc1cc(N2C(=O)CC(N3CCN(C(c4ccccc4)c4ccccc4)CC3)C2=O)no1 (centres undefined)	98*	0	0.2	78*	1
Cc1ccc(Cn2ccc(NC(=O)c3cc(-c4ccc(Cl)cc4)on3)n2)cc1	22	0.8	1	5	11
CC(CCc1ccco1)NC(=O)c1cc2c(-c3ccccc3F)nn(C)c2s1 (centres undefined)	93*	0.1	0.2	78*	18
CNc1sc(C(=O)c2cccs2)c(N)c1-c1nc2ccccc2s1	67*	0.3	0.7	29	33
COc1cccc(-c2nc3ccccc3c(=O)n2NC(=O)c2cccnc2Cl)c1	·	·	·	·	6
Cc1cccc(NS(=O)(=O)c2ccc(Oc3ccccc3)cc2)n1	31	0.7	0.2	83*	13
Cc1cccc(C)c1NC(=O)C1(NC(=O)C2CCCN2C(=O)OC(C)(C)C)CCCCC1 (centres undefined)	-12	1.1	1.1	-14	2
O=c1oc2c(CN3CCCCCC3)c(O)ccc2cc1-c1nc2ccccc2[nH]1	19	0.8	0.9	11	·
O=C(/C=C/c1ccccc1)NC(=S)NNC(=O)c1cccnc1	51*	0.5	1	1	12
